Assay outcomes: PubChem BioAssay, National Center for Advancing Translational Sciences (NCATS)
JMJD2A Tudor inh: blocks the human JMJD2A Tudor domain. AlphaScreen JMJD2A-Tudor / H3K4me3 peptide binding. Potency, µM (highest dose often 114 µM), usual class: inhibitors. hit rate 4.4% among 390,000. AID 504339; note: nearly all actives have a fitted effect of over 50% in size
BAZ2B block: blocks human BAZ2B | AID 504333 | Potency, µM (top dose mostly 114 µM), actives largely listed as inhibitors | AlphaScreen BAZ2B-H3K14Ac peptide displacement | hit rate 4.4% among 360,000; note: nearly all actives have a fitted effect of over 60% in size
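AlphaScreen displacement of biotin-H3(5-23)K14Ac peptide (50 nM final) from BAZ2B (50 nM final) in PBS pH 7.4, 0.01% Tween-20; complex preformed 30 min RT, then compounds (top 110 uM) 30 min RT, beads 20 min dark.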
L3MBTL1 block: blocks human L3MBTL1. Potency, µM (highest dose often 57.1 µM), hits mostly inhibitors. Q9Y468. hit rate 0.66% among 230,000. AlphaScreen L3MBTL1–H3K9me1 peptide binding. AID 485360; note: nearly all actives have a fitted effect of over 60% in size
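First, the protein-peptide complex forms for 30 min at room temperature (L3MBTL1 50 nM, biotinylated H3K9me1 peptide 75 nM). Next, compounds are pin-transferred and incubated 30 min. Finally, AlphaScreen beads are added and read after 30 min.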
HP1b chromo inh: blocks HP1-beta chromodomain binding to methylated histone tails; Potency, µM (series often up to 114 µM), hits mostly inhibitors; AlphaScreen HP1-beta / biotin-H3K9me3 peptide binding; hit rate 0.56% among 390,000; note: nearly all actives have a fitted effect of over 70% in size
Target sequence (P83916 whole entry, looked up): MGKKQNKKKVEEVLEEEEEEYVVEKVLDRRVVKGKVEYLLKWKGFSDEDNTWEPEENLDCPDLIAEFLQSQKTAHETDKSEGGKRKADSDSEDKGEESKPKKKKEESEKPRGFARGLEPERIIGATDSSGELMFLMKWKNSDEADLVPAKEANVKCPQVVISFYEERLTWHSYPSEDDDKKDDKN
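HP1-beta protein (50 nM final) preincubated 30 min at room temperature with biotinylated H3(1-18)K9me3 peptide (50 nM) in PBS pH 7.4, 0.01% Tween-20, then compound added for 30 min. AlphaScreen streptavidin donor/nickel chelate acceptor beads (10 ug/mL final), 30 min dark, luminescence read.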
G9a inh: blocks human histone lysine methyltransferase G9a; Q96KQ7; G9a H3K9 monomethylation, AlphaScreen, 2 h; Potency, µM (titrated, usually from 102 µM), most hits filed as inhibitors; hit rate 8.8% among 350,000; note: nearly all actives have a fitted effect of over 75% in size
Target sequence (Q96KQ7 913-1193 limits assumed): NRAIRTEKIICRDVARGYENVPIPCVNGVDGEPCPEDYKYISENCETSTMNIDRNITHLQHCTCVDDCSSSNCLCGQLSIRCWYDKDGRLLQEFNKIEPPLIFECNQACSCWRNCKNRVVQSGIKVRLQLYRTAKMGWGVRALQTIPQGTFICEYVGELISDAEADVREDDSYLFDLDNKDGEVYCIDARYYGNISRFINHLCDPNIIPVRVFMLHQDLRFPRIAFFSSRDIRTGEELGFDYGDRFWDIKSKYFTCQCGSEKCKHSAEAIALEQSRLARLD
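Readings reflect AlphaScreen signal from monomethyl-H3K9 antibody detection. HMT at 20 nM; substrate b-H3K9 500 nM; cofactor SAM 20 uM; 2 h RT reaction; compounds tested as titrations in qHTS with 15 min preincubation.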
Numbers stand for hits; [ ] = another dose, or the depositor's remark. Rows were chosen to be rich in hits. Some 11% of all compounds tested hit in one or more screens of this group. Calls come from the whole dose curve; as a rule, active = well fitted inhibition curve with a large enough effect; inconclusive = small, poorly fitted or top-dose-only effect; inactive = no such curve, though single readings can be large or run the other way.

For O=C(c1ccco1)n1c(=S)nc2ccccn21 the results were JMJD2A Tudor inh inactive, BAZ2B block inactive, L3MBTL1 block inactive, HP1b chromo inh inactive and G9a inh inconclusive.
For Clc1ccccc1CNCCCSc1nnnn1-c1ccccc1 the results were JMJD2A Tudor inh inactive, BAZ2B block inactive, HP1b chromo inh inactive and G9a inh inactive.
`Cc1sc(NC(=O)CCCC(=O)O)c(C#N)c1C` gave JMJD2A Tudor inh inactive, BAZ2B block inactive, HP1b chromo inh inactive and G9a inh inconclusive.
CCC(Sc1nnc2c(n1)[nH]c1ccccc12)C(=O)Nc1nnc(C(C)C)s1 (centres undefined) was read as JMJD2A Tudor inh inactive, BAZ2B block inactive, HP1b chromo inh inactive and G9a inh inactive.
For Cc1nc2c(-c3ccc(F)cc3)c(C)[nH]n2c(=O)c1Cl the results were JMJD2A Tudor inh inactive, BAZ2B block inactive, L3MBTL1 block inactive, HP1b chromo inh inactive and G9a inh 50.1µM.
`O=C(C1CCC1)N1CCN(c2cccc(C(F)(F)F)c2)CC1` gave JMJD2A Tudor inh inactive, BAZ2B block inactive, HP1b chromo inh inactive and G9a inh inactive.
O=C(Nc1nccs1)c1ccc(-c2cccc([N+](=O)[O-])c2)o1 was read as JMJD2A Tudor inh 56µM, BAZ2B block inactive, HP1b chromo inh inconclusive and G9a inh inactive.
For O=C(CCC1CCCC1)N1CCC(N2CCN(c3ccccc3)CC2)CC1 the results were JMJD2A Tudor inh 1.4µM, BAZ2B block 32µM, HP1b chromo inh inconclusive and G9a inh inconclusive.
For c1cncc(N=c2scc(-c3cccc4ccccc34)n2CCCn2ccnc2)c1 the results were JMJD2A Tudor inh 35µM, BAZ2B block 10µM, L3MBTL1 block inconclusive, HP1b chromo inh inconclusive and G9a inh inconclusive.
Cc1ccc(N2CC(O)Cn3c2nc2c3c(=O)n(C)c(=O)n2C)cc1 (centres undefined) was read as JMJD2A Tudor inh inactive, BAZ2B block inactive, HP1b chromo inh inactive and G9a inh inactive.
`COc1cc(Cl)c(S(=O)(=O)N2CCCC2)cc1Cl` gave JMJD2A Tudor inh inactive, BAZ2B block inactive, L3MBTL1 block inactive and HP1b chromo inh inactive.
For Cc1cccc(Cn2c(C)c(C)c3cc(C(=O)NCc4ccco4)ccc32)c1 the results were JMJD2A Tudor inh inconclusive, BAZ2B block inactive, HP1b chromo inh inactive and G9a inh inactive.
For CCN1c2ccccc2-c2nc(SCC(=O)Nc3cccc(C)c3C)ncc2S1(=O)=O the results were JMJD2A Tudor inh inactive, BAZ2B block inactive, HP1b chromo inh inactive and G9a inh inactive.
`C[N+]12CCCCC1[C@@H](CO)CCC2` (some centres undefined) gave JMJD2A Tudor inh inactive, BAZ2B block inactive, HP1b chromo inh inactive and G9a inh 50µM.
`O=C(O)c1ccc(-n2c(=O)c3ccccc3c3ccccc3c2=O)cc1` gave JMJD2A Tudor inh inactive, BAZ2B block 89.1µM, L3MBTL1 block inactive, HP1b chromo inh inactive and G9a inh inactive[0.501 µM].
COc1ccc(/C=C/C(=O)Nc2ccc(-n3nncc3-c3ccc(OC)c(OC)c3)cc2)cc1OC was read as JMJD2A Tudor inh inactive, BAZ2B block inactive, L3MBTL1 block inactive, HP1b chromo inh inactive and G9a inh 50.1µM.
O=C(c1n[nH]c2ccccc12)N1CCCCC1 was read as JMJD2A Tudor inh inactive, BAZ2B block inactive, L3MBTL1 block inactive, HP1b chromo inh inactive and G9a inh inactive.
`COc1ccc(/C=C(\NC(=O)/C=C/c2ccco2)C(=O)NCCc2nc3ccccc3[nH]2)cc1` gave JMJD2A Tudor inh inconclusive, BAZ2B block 50µM, L3MBTL1 block inactive, HP1b chromo inh inconclusive and G9a inh inconclusive.
Screening COc1ccc(N2CC(NC(=O)/C=C\c3ccc4c(c3)OCO4)CC2=O)cc1 (centres undefined) returned JMJD2A Tudor inh inactive, BAZ2B block inactive, HP1b chromo inh inactive and G9a inh inactive.
`COc1cc(NC(=O)c2ccc(Cl)cc2)c(OC)cc1NC(=O)CN1CCCCC1` gave JMJD2A Tudor inh inactive[11.4 µM], BAZ2B block 40µM, L3MBTL1 block inactive, HP1b chromo inh inconclusive and G9a inh 50µM.
Cc1cccc(C2Nc3cccc4cccc(c34)N2)c1 was read as JMJD2A Tudor inh inconclusive, BAZ2B block inconclusive, HP1b chromo inh inconclusive and G9a inh 35.5µM.
For Cc1ccc(/C=N/Nc2cccc3cccnc23)c(O)c1 the results were JMJD2A Tudor inh inconclusive, BAZ2B block inactive, L3MBTL1 block inactive, HP1b chromo inh inactive and G9a inh 17.8µM.
`Cc1ccc(C(=O)Nc2cccc(O)c2)cc1S(=O)(=O)N1CCCCCC1` gave JMJD2A Tudor inh inactive, BAZ2B block inactive, HP1b chromo inh inactive and G9a inh inactive.
Screening O=C(CSc1ccccc1C(=O)NCc1ccccc1)NC12CC3CC(CC(C3)C1)C2 returned JMJD2A Tudor inh inactive, BAZ2B block inactive, L3MBTL1 block inactive, HP1b chromo inh inactive and G9a inh 10µM.
CCCOc1ccc(/C=N/Nc2cccc([N+](=O)[O-])c2)c(O)c1 was read as JMJD2A Tudor inh inactive, BAZ2B block inactive, L3MBTL1 block inactive, HP1b chromo inh inactive and G9a inh inconclusive.
For COc1ccc(CCNc2oc(/C=C/c3ccc(OC)c(OC)c3)nc2C#N)cc1 the results were JMJD2A Tudor inh inactive, BAZ2B block inactive, HP1b chromo inh inactive and G9a inh inactive.
`O=C(Cn1c(=O)n(-c2ccccc2)c(=O)c2ccc(C(=O)NCc3ccc4c(c3)OCO4)cc21)Nc1ccc(Br)cc1F` gave JMJD2A Tudor inh inactive, HP1b chromo inh inactive and G9a inh inactive.
For COc1ccc(C2CC(C)(c3ccc(OC)cc3)Nc3ccccc3N2)cc1 (centres undefined) the results were JMJD2A Tudor inh inconclusive, BAZ2B block 22µM, L3MBTL1 block inactive and HP1b chromo inh inconclusive.
`CN(C)c1ccc(N2C(=O)CSC2=S)cc1` gave JMJD2A Tudor inh 39.8µM, BAZ2B block 39.8µM, L3MBTL1 block inconclusive, HP1b chromo inh inconclusive and G9a inh inconclusive.
O=C(O)CCNC(=O)/C(=C\c1ccco1)NC(=O)c1ccco1 was read as JMJD2A Tudor inh inactive, BAZ2B block inactive, L3MBTL1 block inconclusive, HP1b chromo inh inactive and G9a inh 22µM.
`CCOc1ccc(N2CC(C(=O)NCCN3C(=O)S/C(=C/c4cccnc4)C3=O)CC2=O)cc1` (centres undefined) gave JMJD2A Tudor inh inactive, BAZ2B block inactive, L3MBTL1 block inactive, HP1b chromo inh inactive and G9a inh 14.1µM.
Screening Cc1cc(C)nc(SCC(=O)NC2CCCC2)n1 returned JMJD2A Tudor inh inactive, BAZ2B block inactive, L3MBTL1 block inactive, HP1b chromo inh inactive and G9a inh inactive.
For CC1SC(=S)N(c2ccc(N(C)C)cc2)C1=O (centres undefined) the results were JMJD2A Tudor inh inconclusive, BAZ2B block inconclusive, HP1b chromo inh inactive and G9a inh 44.7µM.
`c1c2c(cc3sc(N4CCOCC4)nc13)OCO2` gave JMJD2A Tudor inh inconclusive, BAZ2B block inactive, L3MBTL1 block inactive, HP1b chromo inh inconclusive and G9a inh inactive[2.33 µM].
